Test results taken from PubChem BioAssay AID720650 (Broad Institute, 2013).
Active and inactive are the calls of the source. The rule behind the calls is not given here.

Experiment: C difficile toxins, biochemical counterscreen, UDPG substrate absence, confirmatory dose response (AID 720650)
Details: series mostly up to 19.5 µM
In the case of `CN1c2ccc(-c3ccccc3)cc2[C@@H]2[C@@H](CCN2C(=O)CN2CCOCC2)[C@@H]1CO`, the AC50 is reported as 7.03 µM (active). With `COc1ccc(C(=O)NC(C(=O)NCc2ccccc2OC)C(C)C)cc1` (stereo not drawn) the AC50 was “inactive”. In the case of `Cc1cccc(/C=C/c2onc(C)c2S(=O)(=O)N2CCC(C(=O)N3CCCCCC3)CC2)c1`, the AC50 is reported as “inactive”. With `COc1cccc(C(=O)OCC(=O)Nc2cc(C)on2)c1OC` the AC50 was “inactive”. In the case of `CC(C)(C)N1[C@@H](CC(=O)O)c2cc(C(F)(F)F)ccc2S1(=O)=O`, the AC50 is reported as “inactive”. In the case of `O=C(N/N=C/c1ccc(O)cc1)NC12CC3CC(CC(C3)C1)C2`, the AC50 is reported as 11.2 µM (active). In the case of `CC(C)OC(=O)c1cccc(C(=O)O)n1`, the AC50 is reported as “inactive”. In the case of `COc1cc(Cn2c(-c3ccc(O)c(OC)c3)nc3ccccc32)ccc1O`, the AC50 is reported as “inactive”. In the case of `O=C(Nc1ccc(O)cc1)C1CCCN1S(=O)(=O)c1ccc(F)cc1` (stereo not drawn), the AC50 is reported as 10.9 µM (active). With `COc1ccc(NS(=O)CCCc2ccccc2)cc1` (stereo not drawn) the AC50 was “inactive”. With `CC(=O)N(C)C[C@@H]1Oc2cc(/C=C/c3ccccc3)ccc2S(=O)(=O)N([C@H](C)CO)C[C@@H]1C` the AC50 was > 39 µM (inactive). In the case of `C[C@H](NC(=O)c1cc2c(cn1)[nH]c1ccccc12)C(=O)O`, the AC50 is reported as “inactive”. With `O=C(NC(=S)NCc1ccccc1)c1cccnc1` the AC50 was “inactive”. In the case of `CC1(C)O[C@@H]2[C@H](O1)[C@@H](COS(=O)(=O)O)O[C@H]2n1c(=S)[nH]c2c(=O)[nH]c(N)nc21`, the AC50 is reported as “inactive”. For `COc1cc(/C=N/NC(=O)CSc2ccccn2)ccc1O`, the AC50 was “inactive”. In the case of `CN(C)CCNc1cccc2sc3ccc(O)cc3c(=O)c12`, the AC50 is reported as 4.36 µM (active). With `Cc1ccc(/C=C/c2onc(C)c2S(=O)(=O)N2CCC(C(=O)N3CCCCC3)CC2)cc1` the AC50 was “inactive”. For `C[C@H](CO)N1C[C@H](C)[C@@H](CN(C)C(=O)Nc2ccc(C(F)(F)F)cc2)Oc2ccc(NC(=O)C3CCCCC3)cc2C1=O`, the AC50 was “inactive”. In the case of `Cc1ccn2c(Cc3ccccc3)c(-c3ccc(F)cc3)nc2c1`, the AC50 is reported as “inactive”. In the case of `CNC(=O)N(O)C1N(/N=C/c2ccc(SC)cc2)C(=S)SC1(C)C` (stereo not drawn), the AC50 is reported as > 39 µM (inactive). In the case of `COc1ccccc1Oc1cn[nH]c1-c1ccc(O)cc1O`, the AC50 is reported as 11.6 µM (active). For `CCC(=O)Nc1ccc2c(c1)OC[C@@H](C)N(C(=O)NC(C)C)C[C@@H](C)[C@@H](OC)CN(C)C2=O`, the AC50 was “inactive”. In the case of `C[C@H](CO)N1C[C@H](C)[C@@H](CN(C)C(=O)Nc2ccc(C(F)(F)F)cc2)Oc2c(cccc2N(C)C)C1=O`, the AC50 is reported as 19 µM (active). For `CC(C)CN1CCN(CC#Cc2ccccc2)CC1CCO` (stereo not drawn), the AC50 was “inactive”. For `Cc1[nH]nc(-c2ccc(O)cc2O)c1Oc1ccccc1`, the AC50 was 14.6 µM (active). For `COc1ccc(CCNC(=O)CCCn2nc(C)n3ccnc3c2=O)cc1OC`, the AC50 was “inactive”. With `CC(=O)NC(Cc1ccccc1)C(=O)Oc1ccc2ccccc2c1` (stereo not drawn) the AC50 was “inactive”. In the case of `O=C(O)C1CCC(CN(Cc2cccc(Br)c2)C(=S)Nc2ccccc2F)CC1` (stereo not drawn), the AC50 is reported as “inactive”. In the case of `COc1ccc2[nH]c3c(=O)n(CCCCC(=O)NCCN4CCCC4)c(=S)[nH]c3c2c1`, the AC50 is reported as 18.5 µM (active). For `Cc1cc(C(=O)CSc2nc(N)cc(=O)[nH]2)c(C)n1CC1CCCO1` (stereo not drawn), the AC50 was “inactive”. For `COc1ccc2cc3c(nc2c1)OCC3`, the AC50 was “inactive”. In the case of `O=C(COc1ccc(/C=N/NC(=O)c2ccc(O)cc2)cc1)Nc1cccc([N+](=O)[O-])c1`, the AC50 is reported as “inactive”. With `c1ccc(SCc2nc3ccccc3s2)nc1` the AC50 was “inactive”. For `O=c1c(OC2OC(CO)C(O)C(O)C2O)c(-c2ccc(O)c(O)c2)oc2cc(O)cc(O)c12` (stereo not drawn), the AC50 was “inactive”. For `Oc1ccc(/C=N/N2CCN(c3ccccn3)CC2)cc1`, the AC50 was 15 µM (active). For `Cc1ccc(NNC(=O)c2ccno2)cc1Cl`, the AC50 was 0.401 µM (active). For `N#Cc1ccc(C(=O)N/N=C/c2cn(CC(=O)O)c3ccccc23)c(F)c1`, the AC50 was “inactive”. In the case of `Cc1cccc(-n2nnc(C(=O)NCc3ccccc3Cl)c2N)c1`, the AC50 is reported as “inactive”.
